# Screens (PubChem BioAssay)
# A selection: hits, their analogues and other compounds. The true share with any hit is near 10%.
# NIH3T3 tox – Cytotoxic Profiling in NIH 3T3 Cell Line of Diverse Libraries Using Quantitative High-Throughput Screening; NIH 3T3 viability, CellTiter-Glo ATP luminescence, 48-72 h; 94,000 compounds, 4.3% hits; AID 1345082, 2018; Potency, µM (series often up to 96.7 µM), for inactives: at the top dose activity change, negative = cytotoxicity, hits mostly inhibitors; note: nearly all actives have a fitted effect of over 55% in size
#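 Viability of NIH 3T3 cells after 48 or 72 hr compound treatment at 37 °C was assessed by CellTiter-Glo, with luminescence imaged following a 10 min room-temperature step.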
# HEK293 tox – Cytotoxic Profiling in HEK 293 Cell Line of Diverse Libraries Using Quantitative High-Throughput Screening; HEK 293 viability, ATP luminescence (CellTiter-Glo), 48-72 h; Potency, µM (highest dose often 115 µM), for the others: at the highest dose activity change, negative = cytotoxicity, hits mostly inhibitors; 94,000 compounds, 6.6% hits; note: nearly all actives have a fitted effect of over 60% in size
#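 ATP-coupled CellTiter-Glo luminescence served as viability read-out, recorded 10 min after reagent addition at room temperature. HEK 293 cells, 250 cells/well, had been incubated with pintool-transferred compound for 48 or 72 hr at 37 degree Celsius.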
# hNpr1 antagonist – Natriuretic polypeptide receptor (hNpr1) antagonism - Primary qHTS | Atrial natriuretic peptide receptor 1 (Homo sapiens), P16066 | HEK293 hNpr1 GloSensor cGMP, ANP-stimulated luminescence | Potency, µM (doses to about 46.3 µM), without a hit: at the top dose activity change, negative = inhibition, most hits filed as inhibitors | 76,000 compounds, 1.6% hits | AID 1347048, 2019; calls by dose curve; note: nearly all actives have a fitted effect of over 60% in size
#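 HEK293 cells stably expressing human Npr1 and cGMP GloSensor pGS-40F, loaded 2 h with 2% GloSensor reagent, given compound 30 min at room temperature. Luminescence read before and 20 min after 0.1 nM hNppA.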
# GPT2 inhibitor – Primary qHTS assay for inhibitors of Glutamate pyruvate transaminase 2 (GPT2). Alanine aminotransferase 2 (Homo sapiens), Q8TD30. Recombinant GPT2, coupled pyruvate oxidase/HRP Amplex Red fluorescence. Potency, µM (doses to about 57.7 µM), for inactives: top-dose activity change, negative = inhibition, actives largely listed as inhibitors. 100,000 compounds, 0.25% hits. AID 1671188, 2021; note: nearly all actives have a fitted effect of over 60% in size
# Target sequence (Q8TD30 whole entry, looked up): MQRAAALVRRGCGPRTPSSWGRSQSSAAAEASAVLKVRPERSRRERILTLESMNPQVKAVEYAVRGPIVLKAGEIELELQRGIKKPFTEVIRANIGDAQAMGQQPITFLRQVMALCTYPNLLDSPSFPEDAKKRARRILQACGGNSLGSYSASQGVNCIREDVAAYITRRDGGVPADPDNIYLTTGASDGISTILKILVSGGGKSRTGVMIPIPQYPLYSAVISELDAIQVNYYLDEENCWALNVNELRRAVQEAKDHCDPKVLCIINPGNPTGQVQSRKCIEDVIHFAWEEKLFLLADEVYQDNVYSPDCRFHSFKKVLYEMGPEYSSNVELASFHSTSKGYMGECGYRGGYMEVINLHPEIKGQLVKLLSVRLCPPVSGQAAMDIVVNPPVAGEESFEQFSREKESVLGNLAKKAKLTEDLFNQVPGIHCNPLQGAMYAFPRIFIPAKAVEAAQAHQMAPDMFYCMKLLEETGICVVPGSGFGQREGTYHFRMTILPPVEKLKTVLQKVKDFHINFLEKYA
#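 Recombinant GPT2 (10ng/uL) with 250uM a-KG and 2mM L-alanine, 30 min at room temperature, in HEPES pH 7.5 buffer. Pyruvate detected by pyruvate oxidase/HRP/Amplex Red fluorescence after 30 min in the dark; AOA (50uM) as positive control.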
# FLuc inh – Firefly luciferase inhibition profiling of diverse chemical library using quantitative high-throughput screening; Luciferin 4-monooxygenase (Photinus pyralis), P08659; purified P. pyralis luciferase, luminescence, biochemical; AID 1347043, 2019; 76,000 compounds, 2.5% hits; Potency, µM (titrated, usually from 115 µM), most hits filed as inhibitors; note: nearly all actives have a fitted effect of over 65% in size
#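 Purified P. pyralis luciferase (10nM final) in 50mM Tris acetate pH 7.5, 10mM Mg acetate, 0.01% Tween-20, 0.05% BSA with 10uM D-luciferin and 10uM ATP. Compounds titrated qHTS. Luminescence imaged on CCD.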
# An asterisk follows results filed as active; i = inactive; ? = inconclusive; nt = no result given; [ ] = remark or other dose. Unless noted, calls come from the whole dose curve; as a rule, active = well fitted curve in the direction sought with a large enough effect; inconclusive = small, poorly fitted or top-dose-only effect, or another doubt; inactive = no such curve, though single readings can be large; an effect the other way counts as inactive or inconclusive. % is set by controls: 0 for no effect and ±100 for the full control effect; potency is the fitted concentration of half-maximal effect.
SMILES,NIH3T3 tox,HEK293 tox,hNpr1 antagonist,GPT2 inhibitor,FLuc inh
CCOC(=O)c1ccc(CNC(=O)N2CCC[C@H](n3c(=O)n(C)c4cccnc43)C2)cc1,?,?,nt,i,nt
CC[C@@H]1[C@@H](NC(=O)C2(c3ccc(S(C)(=O)=O)cc3)CCC2)[C@@H]2CCO[C@H]12,2.1%,-2.8%,-9.8%,2.5%,i
CN(Cc1ccc2nccnc2c1)C(=O)c1ccc(CCC(C)(C)O)cc1,-26.5%,?,-23.8%,?,i
COCCN1C(=O)c2cccn2CC1CNC(=O)c1ccc(F)cc1 (stereo not given),1.8%,-0.6%,0.3%,i,i
COc1cccc(CN2CCCC(N3CCN(c4cccc(C(F)(F)F)c4)CC3)C2)c1O (stereo not given),?,31.6µM*,-13.7%,-16.7%,i
O=C(NCc1ccco1)c1cc(-c2ccccc2F)cc2c1OCCN2Cc1cccnc1,?,?,-29.1%,1.5%,i
O=C1NCc2ccccc2CC12CCCN2Cc1cc(F)ccc1F (stereo not given),?,35.5µM*,nt,0.5%,nt
COc1cccc(-c2noc(Nc3cc(C)cc(C)c3)n2)c1OC,?,?,-19.3%,-0.9%,20µM*
C#CCN(C)C(=O)[C@@H](C)C1CC[C@@]2(C)Cc3sc(NCCCC)nc3[C@@H](C)[C@@H]2[C@H]1O (stereo not given in full),?,?,-20.1%[70.6 µM],?,17.8µM*
COc1ccc(N2CCN(c3cc(C4CC(N)C4)nc(N)n3)CC2(C)C)cc1 (stereo not given),22.4µM*,22.4µM*,-23.7%,-4.8%[11.5 µM],i
Cn1cc(-c2ccc3c(n2)CN(Cc2ccc(F)cc2)C(=O)CO3)cn1,?,?,-15.8%[70.6 µM],-3.9%[88.5 µM],i
COCCN[C@@H]1C[C@@H]2c3[nH]c4ccccc4c3C[C@@H](C(=O)OC)N2[C@H](c2ccc(C(C)C)cc2)C1,28.2µM*,?,?,?,i
CNC(=O)[C@H]1CN(C(=O)OCc2ccccc2)[C@]2(C)C(=O)N(CCOC)c3ccccc3[C@H]12,-22.2%[46.1 µM],?,nt,i,nt
COc1ccc(CC(=O)Nc2ccc3ncnc(N4CCCCC4)c3c2)c(Cl)c1,?,?,-18.3%,i,i
Cc1nn(-c2ccccc2)c2c1C(C(C)C)N(C1CCN(C(=O)C3CCCC3)C1)C2=O (stereo not given),20µM*,?,nt,nt,nt
CN(C)c1cccc(C(=O)N2CCC(n3cc(-c4nc(-c5ccccc5)no4)nn3)C2)c1 (stereo not given),?,28.2µM*,?,i,31.6µM*
O=C(Cc1ccc2c(c1)OCO2)N(Cc1ccncc1)Cc1cccc(OCCc2ccc(F)cc2)c1,35.5µM*,39.8µM*,?,i,i
CS(=O)(=O)N1CCC(OC2CCN(C(=O)Nc3ccc4c(c3)OCCO4)CC2)CC1,-5.7%,-3.2%,0.9%,-1.3%,35.5µM*
Cn1ccc2c(C(=O)NCc3cccnc3)nc(-c3cncnc3)cc21,44.7µM*,-20.9%[172 µM],1.6%[70.6 µM],-13.4%[88.5 µM],i
CCN1c2cc(C(=O)N3CCN(c4ccccn4)CC3)ccc2C(=O)N2CCCCCC21 (stereo not given),?,?,-12.5%,i,i
O=C(Nc1ccc2ncnc(N3CCCC3)c2c1)c1cccc(Br)c1,14.1µM*,17.8µM*,-29.0%,i,i
CC(C)(C)c1ccc(C(=O)Nc2nc3c(s2)C[C@@H]2[C@](C)(CO)[C@H](O)CC[C@@]2(C)[C@@H]3CC(=O)N2CCOCC2)cc1,35.5µM*,?,-3.3%,i,i
CCn1nc(C)c(-c2cc(C(=O)N3CCC(CCOc4ccccc4)C3)no2)c1C (stereo not given),?,25.1µM*,?,i,i
COc1ccc2c(c1)OC[C@@H]1CN(CCC#N)C(=O)CCN(C(=O)c3ccccc3OC)[C@H]21,?,i,nt,nt,nt
O=C(Cn1nc2c(cc1=O)CCCCC2)NC1CCN(Cc2ccc(F)cc2)CC1,i,7.9%,3.4%,i,i
SMILES,NIH3T3 tox,HEK293 tox,hNpr1 antagonist,GPT2 inhibitor,FLuc inh
Cc1cn2nc(C(=O)NCCCc3ccccc3)cc2c(=O)[nH]1,-25.1%,-23.8%,14.7%,i,14.1µM*
O=C(c1ccc2ncccc2c1)N1CCC2(CC1)Nc1ccccc1NC2=O,-29.8%,89.1µM*,-2.4%,-28.7%,i
Cc1noc(C)c1[S+](=O)([O-])N1CCC(C(=O)N2CCC(N3CCCC3=O)CC2)CC1,-20.7%,-13.6%,nt,i,nt
COCc1nc(C2CCN(C(=O)Cc3c[nH]c4ccccc34)C2)no1 (stereo not given),2.2%,i,-0.7%,i,i
CC(C)C(=O)NCC12CCCC=C1N(CC1CC1)C(=O)CC2 (stereo not given),-8.8%,i,nt,3.3%,nt
O=C(c1cc(F)ccc1F)N1CC(Oc2cccc(-c3nc(-c4ccccc4)no3)c2)C1,?,?,-0.6%,i,?
CCCc1noc(-c2cccn3c(CNC(=O)c4ccc(C(C)(C)C)cc4)nnc23)n1,39.8µM*,?,-4.9%,i,i
O=C(NC1CCCN(CCn2nc3n(c2=O)CCCC3)C1)c1ccc(Cl)cc1 (stereo not given),-24.8%,?,nt,nt,nt
CCN1CCN(C(=O)c2nc3sccn3c2-c2ccccc2)CC1,-3.3%[138 µM],-0.4%[172 µM],nt,i,nt
CC(C)C(=O)N1Cc2ccccc2CC2(CCN(Cc3ccncc3)C2)C1 (stereo not given),-20.2%,-29.0%,nt,i,nt
COc1ccccc1CNC(=O)C1CCCN1c1nccc(Nc2ccccc2F)n1 (stereo not given),?,39.8µM*,nt,i,nt
CCOc1cccc(-c2nc(C(=O)NCc3ccccc3)cs2)c1,?,?,?,2.7%,i
CC(=O)NC1CC2(CCN(C(=O)C3CCN(C)CC3)CC2)c2ccccc21 (stereo not given),35.5µM*,44.7µM*,nt,-11.6%,nt
COc1ccccc1-c1cc(C(=O)Nc2ccc(F)cc2)nn2cnnc12,-29.6%,?,nt,-12.1%,nt
O=C(Nc1cccc(Cl)c1)C1=NO[C@@H]2CN(Cc3cccnc3)C[C@H]12,?,?,?,-3.4%[88.5 µM],i
O=C(NCc1ccc(F)cc1)c1cnc2n[nH]c(-c3ccccc3)c2n1,50.1µM*,?,-26.5%[70.6 µM],-1.4%[88.5 µM],i
O=C(c1cccc(C(F)(F)F)c1)N1CC(=O)N(C2CCCCC2)CC(O)C1 (stereo not given),-22.4%,?,nt,nt,nt
O=C(Nc1ccc2c(N3CCCC3)ncnc2c1)c1ccccc1Br,?,8.91µM*,-13.8%,3.0%,i
